Data taken from PubChem BioAssay (NCI).
Values joined by “and” are separate entries in the source; they are usually repeats but may differ in a detail not shown here. Identical values can stand only once. This is part of a sample that, as a whole, favours compounds with a hit. Of some 79,000 tested, about 15% had one in any assay. Where a structure was tested more than once in an assay, its records may differ in their call. Active and inactive are the calls of the source. Cut-off read from the data, not from the text of the source: active = growth inhibition above about 70%; inactive = the rest.

Legend:
[1] = NCI Yeast Anticancer Drug Screen. Data for the rad50 strain (AID 155);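 note: 0% = growth of vehicle-only cultures of the same strain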; conditions: S. cerevisiae rad50 strain growth inhibition, stronger effect = higher value
In short: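 Cells are treated with compound, grown, and their growth is then scored against vehicle-only cultures of the same repair-deficient yeast strain.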

[2] = NCI Yeast Anticancer Drug Screen. Data for the mec2-1 strain (AID 157); conditions: S. cerevisiae mec2-1 strain, stronger effect = higher value
In short: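 mec2-1 yeast strain, carrying an alteration in DNA damage repair or cell cycle control, was exposed to compounds; growth inhibition was measured relative to vehicle-treated controls.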

[3] = NCI Yeast Anticancer Drug Screen. Data for the sgs1 mgt1 strain (AID 161);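 note: 0% = growth of cultures given vehicle only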; conditions: S. cerevisiae sgs1 mgt1 strain, stronger effect = higher value
In short: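 Percent growth inhibition was derived by comparing compound-exposed mutant yeast with vehicle-exposed cultures. The strain carries alterations in DNA damage repair.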

[4] = NCI Yeast Anticancer Drug Screen. Data for the cln2 rad14 strain (AID 165);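 note: 0% = growth equal to vehicle treated cultures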; conditions: S. cerevisiae cln2 rad14 strain, stronger effect = higher value
In short: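 Yeast carrying cln2 and rad14 alterations (cell cycle control and DNA damage repair) were exposed to compounds. Growth inhibition was measured against vehicle-treated controls.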

[5] = NCI Yeast Anticancer Drug Screen. Data for the bub3 strain (AID 167); conditions: S. cerevisiae bub3 mutant strain, stronger effect = higher value
In short: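 Part of a panel of yeast mutants defective in DNA damage repair or cell cycle regulation. Each strain is grown with compound, and inhibition is calculated relative to solvent-treated cultures.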

[6] = NCI Yeast Anticancer Drug Screen. Data for the mlh1 rad18 strain (AID 175); conditions: S. cerevisiae mlh1 rad18 strain growth inhibition, stronger effect = higher value
In short: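 Growth inhibition of the yeast strain was measured after compound exposure and expressed relative to vehicle-treated controls. The strain carries defined defects in DNA damage repair.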

[7] = at 5.0 µM (retest, dose inferred, filed as 0.5)
[8] = at 50.0 µM (retest, dose inferred, filed as 5.0)

Measured: growth inhibition

O=C(Nc1ccc(Cl)cc1)c1ccccc1O
90.8% (active) and 3.8% (inactive): [5]; at 50.0 µM
85.2% (active) and -12.8% (inactive): [4]; at 50.0 µM
89% (active) and -5.25% (inactive): [3]; at 50.0 µM
97.2% (active) and -0.55% (inactive): [6]; at 50.0 µM
92.6% (active) and 4.9% (inactive): [1]; at 50.0 µM
94.7% (active) and -13.8% (inactive): [2]; at 50.0 µM
inactive: [1]; [7] 2% | [1]; [8] 8% | [2]; [7] 2% | [2]; [8] 11% | [3]; [7] 1% | [3]; [8] 33% | [4]; [7] 3% | [4]; [8] 6% | [5]; [7] 8% | [5]; [8] 13% | [6]; [7] 4% | [6]; [8] 9%

NC(C/[N+]([O-])=N/O)C(=O)O (configuration not stated)
inactive: [1]; [7] 18% | [1]; [8] 21% | [1]; at 50.0 µM 40.7% and 47.2% and 57.1% | [2]; [7] 10% | [2]; [8] 13% | [2]; at 50.0 µM 11.1% and 22.1% and 33.5% | [3]; [7] 46% | [3]; [8] 51% | [3]; at 50.0 µM 36.2% and 39.5% and 48.1% | [4]; [7] 37% | [4]; [8] -28% | [4]; at 50.0 µM 5.75% and 1.45% and 18.8% | [5]; [7] 46% | [5]; [8] 4% | [5]; at 50.0 µM -0.3% and 17.1% and 21.9% | [6]; [7] 25% | [6]; [8] 38% | [6]; at 50.0 µM 31.9% and 35.6% and 46.6%

N#CNC1=NCOCN1
inactive: [1]; [7] -3% | [1]; [8] 6% | [1]; at 50.0 µM -1.6% and 21.8% | [2]; [7] 2% | [2]; [8] 10% | [2]; at 50.0 µM 22.4% and 1.35% | [3]; [7] 2% | [3]; [8] -9% | [3]; at 50.0 µM 13.8% and 8.55% | [4]; [7] 4% | [4]; [8] 11% | [4]; at 50.0 µM 13.3% and 18.8% | [5]; [7] -12% | [5]; [8] -3% | [5]; at 50.0 µM 10.1% and -8.85% | [6]; [7] 12% | [6]; [8] 9% | [6]; at 50.0 µM 64.4% and 18.4%

C=C1C(=O)OC2CC(C)C3C4OC4C(O)C3(C)C(O)C12 (configuration not stated)
inactive: [1]; [7] 2% | [1]; [8] 0% | [1]; at 50.0 µM 69.9% | [2]; [7] 2% | [2]; [8] 4% | [2]; at 50.0 µM 39.1% | [3]; [7] 4% | [3]; [8] 8% | [3]; at 50.0 µM 65.7% | [4]; [7] -3% | [4]; [8] -6% | [4]; at 50.0 µM 50.4% | [5]; [7] 2% | [5]; [8] 6% | [6]; [7] 0% | [6]; [8] -2% | [6]; at 50.0 µM 63.6%
active: [5]; at 50.0 µM 71%

CN(C)c1ccc(/C=C/c2sc3ccccc3[n+]2C)cc1
active: [1]; [8] 99% and 98% | [1]; at 50.0 µM 99.2% | [2]; [8] 99% | [2]; at 50.0 µM 99.2% and 99.4% | [3]; [8] 72% and 99% | [3]; at 50.0 µM 99.5% and 99.4% | [4]; [8] 99% and 98% | [4]; at 50.0 µM 98.8% and 99.3% | [5]; [8] 99% | [5]; at 50.0 µM 99.4% and 99.3% | [6]; [8] 99% | [6]; at 50.0 µM 99.3% and 99.2%
inactive: [1]; [7] -39% and 14% | [2]; [7] -16% and 49% | [3]; [7] -2% and 16% | [4]; [7] -2% and 13% | [5]; [7] 12% and -4% | [6]; [7] 7% and 22%

Nc1nc(=S)c2ncn(C3OC(CO)C(O)C3O)c2[nH]1 (configuration not stated)
-11.9% (inactive) and 97.5% (active): [6]; at 50.0 µM
4.9% (inactive) and 96.8% (active): [4]; at 50.0 µM
active: [1]; [7] 79% | [2]; [7] 97% | [5]; [7] 99% | [6]; [7] 94%
0.4% (inactive) and 92.5% (active): [2]; at 50.0 µM
inactive: [1]; [8] 5% | [1]; at 50.0 µM 12.5% and 38.5% | [2]; [8] 6% | [3]; [7] 66% | [3]; [8] 26% | [3]; at 50.0 µM -3.7% and -8.45% | [4]; [7] 49% | [4]; [8] 9% | [5]; [8] 14% | [6]; [8] 52%
-4.2% (inactive) and 98% (active): [5]; at 50.0 µM

COC(=O)C1OC(OC(C)=O)C(OC(C)=O)C(OC(C)=O)C1OC(C)=O (configuration not stated)
inactive: [1]; [7] -4% | [1]; [8] 5% | [1]; at 50.0 µM 7.25% and 3.25% | [2]; [7] -6% | [2]; [8] 8% | [2]; at 50.0 µM 14.4% and 8.2% | [3]; [7] -5% | [3]; [8] 9% | [3]; at 50.0 µM 7.05% and 10.9% | [4]; [7] 1% | [4]; [8] -2% | [4]; at 50.0 µM -12.2% and 60.5% | [5]; [7] -4% | [5]; [8] 11% | [5]; at 50.0 µM -7.15% and 24.6% | [6]; [7] -7% | [6]; [8] 14% | [6]; at 50.0 µM 16% and 9.3%

O=C1NC(=O)c2c1cccc2[N+](=O)[O-]
inactive: [1]; [7] -7% | [1]; [8] 31% and 12% | [1]; at 50.0 µM -4.8% and 18.4% | [2]; [7] -20% and 2% | [2]; [8] 4% and 8% | [2]; at 50.0 µM -4% and 25% | [3]; [7] -2% and 0% | [3]; [8] 0% and 8% | [3]; at 50.0 µM 9.25% and -3.15% | [4]; [7] -5% and 0% | [4]; [8] -6% and -5% | [4]; at 50.0 µM 45.3% and 50.4% | [5]; [7] 37% and -2% | [5]; [8] -4% and 8% | [5]; at 50.0 µM -1.4% and 20.1% | [6]; [7] -4% and -3% | [6]; [8] 3% and 13% | [6]; at 50.0 µM 8.5% and 2.2%

O=C(CC1=Nc2nnc(CCCCCCCc3nnc4n3C(=O)C(CC(=O)c3ccc5ccccc5c3)=N4)n2C1=O)c1ccc2ccccc2c1
active: [1]; [8] 85% | [2]; [8] 92% | [3]; [8] 93% | [4]; [8] 85% | [4]; at 50.0 µM 82.1% | [5]; [8] 88%
inactive: [1]; [7] 1% | [1]; at 50.0 µM 17.9% | [2]; [7] 1% | [2]; at 50.0 µM 9.85% | [3]; [7] -2% | [3]; at 50.0 µM 18.4% | [4]; [7] 6% | [5]; [7] 6% | [5]; at 50.0 µM 1.75% | [6]; [7] 3% | [6]; [8] 37% | [6]; at 50.0 µM 26.9%

c1ccc(Cc2cc3ccccc3c3ccccc23)cc1
inactive: [1]; [7] 4% | [1]; [8] 14% | [1]; at 50.0 µM 20.1% | [2]; [7] 5% | [2]; [8] 23% | [2]; at 50.0 µM 14.9% | [3]; [7] 2% | [3]; [8] -3% | [3]; at 50.0 µM -6.6% | [4]; [7] 16% | [4]; [8] 6% | [4]; at 50.0 µM -0.55% | [5]; [7] 2% | [5]; [8] 3% | [6]; [7] 4% | [6]; [8] -2%
active: [5]; at 50.0 µM 91.3% | [6]; at 50.0 µM 82.5%

CCCCN(C(=O)CCl)c1ccccc1
inactive: [1]; [7] 2% | [1]; [8] 13% | [1]; at 50.0 µM 50.3% | [2]; [7] -1% | [2]; [8] 9% | [2]; at 50.0 µM 19.1% | [3]; [7] -4% | [3]; [8] 3% | [3]; at 50.0 µM 54.2% | [4]; [7] 1% | [4]; [8] 5% | [4]; at 50.0 µM 20% | [5]; [7] -9% | [5]; [8] -16% | [5]; at 50.0 µM 34.9% | [6]; [7] 0% | [6]; [8] 10%
active: [6]; at 50.0 µM 73.7%

CC(=O)OCC(OC(C)=O)C(OC(C)=O)C(OC(C)=O)C(OC(C)=O)C(/C=N/Nc1ccccc1)=N/Nc1ccccc1 (configuration not stated)
93% (active) and -1% (inactive): [6]; [8]
86% (active) and 1% (inactive): [4]; [8]
95.2% (active) and 40.5% (inactive): [6]; at 50.0 µM
94.8% (active) and 57.6% (inactive): [1]; at 50.0 µM
inactive: [1]; [7] 21% and -14% | [2]; [7] 4% and 1% | [2]; [8] 68% and -7% | [2]; at 50.0 µM 48.1% and 4.7% | [3]; [7] -12% and -18% | [3]; [8] 50% and 9% | [3]; at 50.0 µM 47.8% and 6.1% | [4]; [7] 23% and 0% | [4]; at 50.0 µM 44.4% and 29.6% | [5]; [7] 7% and -3% | [6]; [7] 26% and -3%
86.3% (active) and 18.7% (inactive): [5]; at 50.0 µM
90% (active) and 4% (inactive): [1]; [8]
87% (active) and -12% (inactive): [5]; [8]

Nc1cc2c(cc1[N+](=O)[O-])[nH]c1c(-c3ccccc3)nccc12
active: [1]; [8] 97% | [1]; at 50.0 µM 99.2% | [2]; [8] 99% | [2]; at 50.0 µM 96.4% | [3]; [8] 99% | [3]; at 50.0 µM 99.3% | [4]; [8] 89% | [4]; at 50.0 µM 99.1% | [5]; [8] 98% | [5]; at 50.0 µM 99.2% | [6]; [8] 98% | [6]; at 50.0 µM 98.9%
inactive: [1]; [7] 9% | [2]; [7] -5% | [3]; [7] 10% | [4]; [7] 1% | [5]; [7] 28% | [6]; [7] 2%

Nc1c2ccccc2nc2ccccc12
63.6% (inactive) and 75.5% (active): [5]; at 50.0 µM
66% (inactive) and 70% (active): [2]; [8]
active: [1]; [8] 92% and 90% | [1]; at 50.0 µM 94.5% and 92.5% | [3]; at 50.0 µM 75.8% and 74% | [5]; [8] 79% and 73% | [6]; [8] 86% | [6]; at 50.0 µM 90.6% and 88.5%
inactive: [1]; [7] 51% and 41% | [2]; [7] 18% and 19% | [2]; at 50.0 µM 60.8% and 60.3% | [3]; [7] 20% and 18% | [4]; [7] 25% | [4]; [8] 51% and 65% | [5]; [7] 5% and -1% | [6]; [7] 21% and 25%
73% (active) and 68% (inactive): [3]; [8]
54.5% (inactive) and 79% (active): [4]; at 50.0 µM
